The supplement of paper PMC10849652
Targets with a hit are over-represented here; the source holds about 7,900 in all. About 0.6% of all pairs of compound and target were hits. Unmarked numbers belong to inactive results.

Legend:
Test in all cases: log2 fold change, soluble protein after heating vs DMSO (PISA); higher = thermal stabilisation; K562 cells, 10 uM, 30 min; active = over 0.2 and 3.5 SD of the protein, either way, in both replicates (recomputed)
erlotinib = compound: C#Cc1cccc(Nc2ncnc3cc(OCCOC)c(OCCOC)cc23)c1 [erlotinib]
Summary of the method: (§1)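 Soluble protein was defined as the supernatant after 21,000xg for 90 min. It came from K562 cells at 2×10^6 cells/mL given 10 μM compound for 30 min, heated in aliquots for 3 min across 48°C-58°C, pooled, and extracted in PBS with 0.5% NP-40 at 4°C, and was quantified by TMTpro 16plex LC-MS/MS with equalised channel sums. Thermal stability against control samples, from duplicates, is reported as log2 fold change.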

[1] = compound: C/C(=N\NC(=O)C1=CC(=CC=C1)S(=O)(=O)N2CCOCC2)/C3=C(C=CC(=C3)Cl)O
Summary of the method: as §1

[2] = compound: C1=CC(=C(C=C1Cl)C2=NC3=NC=CN=C3C(=N2)NC4=CC=NC=C4)F
Summary of the method: as §1

[3] = compound: C1=CC(=CC=C1C2=NC3=C(N2)C=C(C=C3)C(=O)N)OC4=CC=C(C=C4)Cl
Summary of the method: as §1

[4] = compound: C1=CC2=C(C=CC(=C2)/C=C\3/C(=O)NC(=NCC4=CC=CS4)S3)N=C1
Summary of the method: as §1

[5] = compound: C1=CC2=NC=CN=C2C=C1/C=C/3\C(=O)NC(=O)S3
Summary of the method: as §1

[6] = compound: C1=CC=C(C=C1)C2=NC(=C(N2)C3=CC=NC=C3)C4=CC(=C(C=C4)Cl)O
Summary of the method: as §1

[7] = compound: C1=CC=C2C(=C1)C3=NNC4=CC=CC(=C43)C2=O
Summary of the method: as §1

[8] = compound: C1CCN(C1)C(=O)NC2=CC=CC(=C2)NC3=NC=C(C(=N3)NCCC4=CN=CN4)Br
Summary of the method: as §1

[9] = compound: C1CN(CCC1(CC2=CC=C(C=C2)Cl)N)C3=NC=NC4=C3C=CN4
Summary of the method: as §1

ibrutinib = compound: C=CC(=O)N1CCC[C@@H](n2nc(-c3ccc(Oc4ccccc4)cc3)c3c(N)ncnc32)C1 [ibrutinib]
Summary of the method: as §1

[10] = compound: CC(=O)c1cnc2ccc(-c3cc(Cl)c(O)c(Cl)c3)nc2c1N[C@H]1CC[C@H](CN(C)C)CC1
Summary of the method: as §1

ralimetinib = compound: CC(C)(C)Cn1c(N)nc2ccc(-c3[nH]c(C(C)(C)C)nc3-c3ccc(F)cc3)nc21 [ralimetinib]
Summary of the method: as §1

[11] = compound: CC(C)(O)CC(=O)NCCn1ccc2ncnc(Nc3ccc(Oc4cccc(C(F)(F)F)c4)c(Cl)c3)c21
Summary of the method: as §1

[12] = compound: CC(C)C1=C2N=C(C=C(N2N=C1)NCC3=CC=CC=C3)NCCCCCCN
Summary of the method: as §1

[13] = compound: CC(C)C[C@@H](C=O)NC(=O)[C@H](CC(C)C)NC(=O)[C@H](CC(C)C)NC(=O)OCc1ccccc1
Summary of the method: as §1

[14] = compound: CC1=C(C(CC(=O)N1)C2=CC=C(C=C2)C(F)(F)F)C(=O)NC3=C(C=C4C(=C3)C=NN4)F
Summary of the method: as §1

[15] = compound: CC1=C(C2=C(C=C1)C(=O)C3=CC=CC=C3N2CCCN)C
Summary of the method: as §1

IRAK-1-4 Inhibitor I = compound: C1COCCN1CCN2C3=CC=CC=C3N=C2NC(=O)C4=CC(=CC=C4)[N+](=O)[O-] [IRAK-1-4 Inhibitor I]
Summary of the method: as §1

pinometostat = compound: CC(C)N(C[C@H]1O[C@@H](n2cnc3c(N)ncnc32)[C@H](O)[C@@H]1O)[C@H]1C[C@@H](CCc2nc3cc(C(C)(C)C)ccc3[nH]2)C1 [pinometostat]
Summary of the method: as §1

Chain of UniProt Q86XT9 (Q86XT9 whole entry, looked up): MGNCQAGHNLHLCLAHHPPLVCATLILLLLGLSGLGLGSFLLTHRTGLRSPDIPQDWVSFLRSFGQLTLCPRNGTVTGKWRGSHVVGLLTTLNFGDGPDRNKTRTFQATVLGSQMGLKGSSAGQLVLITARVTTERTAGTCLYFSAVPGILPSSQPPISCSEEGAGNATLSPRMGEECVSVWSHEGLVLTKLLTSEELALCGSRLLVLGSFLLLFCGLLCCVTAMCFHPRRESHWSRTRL
Chain of UniProt P49815 (P49815 whole entry, looked up): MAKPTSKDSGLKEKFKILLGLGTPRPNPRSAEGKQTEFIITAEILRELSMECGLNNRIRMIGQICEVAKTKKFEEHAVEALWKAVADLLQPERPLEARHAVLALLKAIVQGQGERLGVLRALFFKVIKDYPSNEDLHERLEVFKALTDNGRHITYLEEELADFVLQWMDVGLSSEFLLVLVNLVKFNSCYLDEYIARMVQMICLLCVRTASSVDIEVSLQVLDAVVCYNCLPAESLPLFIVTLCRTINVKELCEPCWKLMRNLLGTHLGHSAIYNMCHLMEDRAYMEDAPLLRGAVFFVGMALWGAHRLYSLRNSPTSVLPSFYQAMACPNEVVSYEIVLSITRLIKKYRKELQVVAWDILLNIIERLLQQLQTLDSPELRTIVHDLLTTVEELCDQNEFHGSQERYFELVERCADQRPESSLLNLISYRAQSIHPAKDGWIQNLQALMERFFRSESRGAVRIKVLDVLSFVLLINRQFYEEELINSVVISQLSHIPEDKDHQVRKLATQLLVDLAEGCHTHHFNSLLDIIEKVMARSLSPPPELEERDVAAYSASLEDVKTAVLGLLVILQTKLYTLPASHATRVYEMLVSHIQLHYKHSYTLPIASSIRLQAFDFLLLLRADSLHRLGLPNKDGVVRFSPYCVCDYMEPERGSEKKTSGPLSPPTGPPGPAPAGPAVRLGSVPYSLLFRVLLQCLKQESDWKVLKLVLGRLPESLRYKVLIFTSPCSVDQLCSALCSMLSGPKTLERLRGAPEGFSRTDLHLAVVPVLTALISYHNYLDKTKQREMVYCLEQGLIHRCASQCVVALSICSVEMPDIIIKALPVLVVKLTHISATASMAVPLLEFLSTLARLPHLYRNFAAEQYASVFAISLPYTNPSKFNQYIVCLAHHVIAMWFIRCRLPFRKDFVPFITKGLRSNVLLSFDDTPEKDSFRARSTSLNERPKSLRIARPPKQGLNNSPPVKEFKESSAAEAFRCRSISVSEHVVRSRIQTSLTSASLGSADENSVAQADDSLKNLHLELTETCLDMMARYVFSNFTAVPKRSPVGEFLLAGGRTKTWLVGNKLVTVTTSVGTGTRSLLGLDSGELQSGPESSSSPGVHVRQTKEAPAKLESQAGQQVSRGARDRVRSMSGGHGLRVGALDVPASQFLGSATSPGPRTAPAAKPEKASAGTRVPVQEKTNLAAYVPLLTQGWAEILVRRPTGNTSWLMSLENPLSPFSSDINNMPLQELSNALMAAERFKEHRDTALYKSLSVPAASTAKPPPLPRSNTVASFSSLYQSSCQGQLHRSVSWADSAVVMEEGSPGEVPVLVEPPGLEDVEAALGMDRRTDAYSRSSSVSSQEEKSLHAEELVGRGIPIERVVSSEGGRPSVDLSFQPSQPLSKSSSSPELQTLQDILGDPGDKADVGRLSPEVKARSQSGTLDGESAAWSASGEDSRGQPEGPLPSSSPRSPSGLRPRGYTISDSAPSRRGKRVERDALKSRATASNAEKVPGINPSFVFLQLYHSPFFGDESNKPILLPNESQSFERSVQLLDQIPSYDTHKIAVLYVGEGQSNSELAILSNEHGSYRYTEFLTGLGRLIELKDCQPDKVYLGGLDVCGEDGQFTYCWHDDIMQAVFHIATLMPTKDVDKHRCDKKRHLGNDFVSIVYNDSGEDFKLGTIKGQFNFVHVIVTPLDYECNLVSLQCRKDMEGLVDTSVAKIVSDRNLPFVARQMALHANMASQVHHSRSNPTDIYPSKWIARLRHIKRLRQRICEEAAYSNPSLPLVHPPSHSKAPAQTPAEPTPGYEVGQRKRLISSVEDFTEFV
Chain of UniProt Q5U3C3 (Q5U3C3 whole entry, looked up): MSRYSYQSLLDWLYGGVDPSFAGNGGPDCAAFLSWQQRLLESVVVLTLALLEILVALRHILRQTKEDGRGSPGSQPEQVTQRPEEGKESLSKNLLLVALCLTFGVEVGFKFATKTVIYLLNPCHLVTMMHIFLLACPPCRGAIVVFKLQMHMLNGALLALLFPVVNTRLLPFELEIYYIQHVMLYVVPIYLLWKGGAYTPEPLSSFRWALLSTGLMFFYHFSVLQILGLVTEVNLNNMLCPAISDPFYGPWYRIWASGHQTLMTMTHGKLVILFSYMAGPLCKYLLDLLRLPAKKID
Chain of UniProt Q5VZI3 (Q5VZI3 whole entry, looked up): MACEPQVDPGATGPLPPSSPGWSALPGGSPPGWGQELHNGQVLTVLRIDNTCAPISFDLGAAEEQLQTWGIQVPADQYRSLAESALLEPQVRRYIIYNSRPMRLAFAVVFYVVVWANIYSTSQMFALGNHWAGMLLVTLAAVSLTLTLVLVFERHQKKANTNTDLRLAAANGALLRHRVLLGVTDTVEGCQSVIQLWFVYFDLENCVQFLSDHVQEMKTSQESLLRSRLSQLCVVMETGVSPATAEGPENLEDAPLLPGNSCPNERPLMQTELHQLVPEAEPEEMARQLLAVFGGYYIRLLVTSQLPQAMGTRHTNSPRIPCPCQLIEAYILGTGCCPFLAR
Chain of UniProt O94874 (O94874 whole entry, looked up): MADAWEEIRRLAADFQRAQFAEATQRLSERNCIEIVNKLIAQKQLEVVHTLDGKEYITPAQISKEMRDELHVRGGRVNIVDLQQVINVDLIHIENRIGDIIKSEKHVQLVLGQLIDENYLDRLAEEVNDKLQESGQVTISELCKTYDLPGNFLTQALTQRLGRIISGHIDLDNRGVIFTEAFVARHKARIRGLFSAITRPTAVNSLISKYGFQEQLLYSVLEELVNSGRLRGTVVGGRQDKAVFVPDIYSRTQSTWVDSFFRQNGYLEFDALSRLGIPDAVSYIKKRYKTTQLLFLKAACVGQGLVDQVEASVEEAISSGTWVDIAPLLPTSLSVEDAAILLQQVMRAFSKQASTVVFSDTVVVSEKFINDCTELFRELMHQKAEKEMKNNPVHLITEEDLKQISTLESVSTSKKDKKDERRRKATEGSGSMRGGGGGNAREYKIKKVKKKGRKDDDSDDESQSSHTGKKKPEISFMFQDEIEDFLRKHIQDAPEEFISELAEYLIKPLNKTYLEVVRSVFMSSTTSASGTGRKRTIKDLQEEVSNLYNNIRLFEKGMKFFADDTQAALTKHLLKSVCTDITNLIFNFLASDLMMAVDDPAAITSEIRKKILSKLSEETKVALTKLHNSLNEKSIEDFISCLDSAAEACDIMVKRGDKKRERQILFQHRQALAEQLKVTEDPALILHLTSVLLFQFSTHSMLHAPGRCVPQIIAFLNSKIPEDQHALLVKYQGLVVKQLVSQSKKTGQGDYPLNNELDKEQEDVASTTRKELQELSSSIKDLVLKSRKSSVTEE
Chain of UniProt O75717 (O75717 whole entry, looked up): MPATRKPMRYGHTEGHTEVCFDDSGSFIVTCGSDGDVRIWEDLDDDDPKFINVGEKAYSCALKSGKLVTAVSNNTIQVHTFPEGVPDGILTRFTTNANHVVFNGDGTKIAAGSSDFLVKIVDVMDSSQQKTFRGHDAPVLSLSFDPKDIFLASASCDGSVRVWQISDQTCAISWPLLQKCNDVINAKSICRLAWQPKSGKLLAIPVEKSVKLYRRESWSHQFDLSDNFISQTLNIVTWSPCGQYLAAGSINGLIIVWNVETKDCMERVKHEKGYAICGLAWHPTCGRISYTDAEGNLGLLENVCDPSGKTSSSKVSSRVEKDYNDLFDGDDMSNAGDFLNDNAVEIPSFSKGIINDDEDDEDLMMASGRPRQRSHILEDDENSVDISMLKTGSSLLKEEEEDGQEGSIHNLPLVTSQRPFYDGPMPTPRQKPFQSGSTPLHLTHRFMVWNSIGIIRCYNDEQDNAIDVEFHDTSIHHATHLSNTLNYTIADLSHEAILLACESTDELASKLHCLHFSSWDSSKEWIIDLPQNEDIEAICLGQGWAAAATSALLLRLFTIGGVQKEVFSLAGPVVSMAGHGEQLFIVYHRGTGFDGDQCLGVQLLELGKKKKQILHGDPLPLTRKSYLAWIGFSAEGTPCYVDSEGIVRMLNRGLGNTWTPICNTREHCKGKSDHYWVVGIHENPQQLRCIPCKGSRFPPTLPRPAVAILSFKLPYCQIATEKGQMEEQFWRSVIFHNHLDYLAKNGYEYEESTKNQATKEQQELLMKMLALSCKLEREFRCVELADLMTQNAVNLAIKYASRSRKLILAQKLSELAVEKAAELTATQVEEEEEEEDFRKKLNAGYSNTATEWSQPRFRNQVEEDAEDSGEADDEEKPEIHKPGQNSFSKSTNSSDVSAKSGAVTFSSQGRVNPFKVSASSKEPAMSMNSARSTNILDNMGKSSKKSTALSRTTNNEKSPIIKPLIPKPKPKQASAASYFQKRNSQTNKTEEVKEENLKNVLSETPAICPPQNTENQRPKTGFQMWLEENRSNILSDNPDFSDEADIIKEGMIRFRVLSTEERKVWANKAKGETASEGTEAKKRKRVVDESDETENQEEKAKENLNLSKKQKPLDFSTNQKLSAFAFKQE
Chain of UniProt Q969T4 (Q969T4 whole entry, looked up): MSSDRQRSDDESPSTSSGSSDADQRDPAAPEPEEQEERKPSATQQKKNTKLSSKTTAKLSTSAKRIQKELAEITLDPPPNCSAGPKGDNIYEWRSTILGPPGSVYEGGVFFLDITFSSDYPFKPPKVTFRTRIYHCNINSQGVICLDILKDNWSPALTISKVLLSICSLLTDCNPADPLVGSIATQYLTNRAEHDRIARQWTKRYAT

Target	log2 fold change (erlotinib)	log2 fold change [1]	log2 fold change [2]	log2 fold change [3]	log2 fold change [4]	log2 fold change [5]	log2 fold change [6]	log2 fold change [7]	log2 fold change [8]	log2 fold change [9]	log2 fold change (ibrutinib)	log2 fold change [10]	log2 fold change (ralimetinib)	log2 fold change [11]	log2 fold change [12]	log2 fold change [13]	log2 fold change [14]	log2 fold change [15]	log2 fold change (IRAK-1-4 Inhibitor I)	log2 fold change (pinometostat)
TMEM268 isoform 3 (UniProt Q5VZI3)	-0.161	0.061	-0.166	0.054	0.024	-0.138	0.118	-0.21	0.13	0.045	0.036	-0.042	-0.056	-0.334	-0.095	-0.016	-0.033	0.014	–	–
TMEM164 (UniProt Q5U3C3)	-0.103	0.178	0.041	0.002	0.129	0.078	–	0.017	-0.042	0.021	-0.036	-0.088	–	-0.025	-0.309	–	-0.08	0.066	0.057	-0.073
TSC2 (UniProt P49815)	0.276	-0.047	-0.104	-0.297	-0.025	-0.135	0.06	0.063	-0.001	0.199	0.028	0.05	0.091	-0.001	0.103	0.056	–	0.105	-0.045	0.085
UFL1 (UniProt O94874)	0.06	0.075	0.037	-0.03	0.021	0.021	0.069	0.096	-0.012	-0.101	-0.037	-0.022	0.073	-0.055	-0.142	0.015	-0.017	0.026	-0.048	0.042
TTC38 (UniProt Q5R3I4)	0.749 (active)	0.032	0.082	0.072	0.021	-0.002	0.035	0.09	-0.06	0.025	-0.048	0.023	0.017	-0.204	-0.06	-0.195	-0.081	0.801 (active)	0.129	0.027
UBE2E3 (UniProt Q969T4)	0.063	0.112	0.152	-0.034	0.083	0.009	0.014	0.045	-0.028	-0.019	-0.059	-0.027	0.069	-0.046	-0.08	-0.039	-0.019	0.066	0.106	0.096
TSG101 (UniProt Q99816)	0.022	0.054	0.051	0.027	0.046	0.004	-0.032	0	0.003	-0.006	0.004	-0.017	-0.005	-0.025	-0.146	0.031	0.001	-0.012	0.05	-0.003
TMEM219 (UniProt Q86XT9)	-0.029	0.035	0.059	0.073	0.001	0.015	–	0.006	0.042	0.016	0.115	0.083	–	-0.015	0.007	–	0.031	-0.134	–	–
WDHD1 (UniProt O75717)	0.007	0.173	0.093	-0.002	0.026	0.038	-0.02	-0.028	-0.031	-0.013	0.006	-0.087	-0.038	-0.065	-0.125	0	-0.02	-0.063	-0.055	-0.03
